Test results from PubChem BioAssay (NCATS).
Results filed as inconclusive are left out. Where a call stands in place of a potency, no number is given. Active and inactive are the calls of the source. Calls follow the shape of the dose curve; as a rule, active = well fitted inhibition curve with a large enough effect; inconclusive = small, poorly fitted or top-dose-only effect; inactive = flat fitted curve, though single readings scatter.

test system: CP215; assay: qHTS profiling for inhibitors of Plasmodium falciparum proliferation (AID 504749); also: nearly all actives have a fitted effect of over 60% in size; details: P. falciparum in erythrocytes, SYBR Green DNA, 72 h; series mostly up to 28.7 µM
Method in brief: (§1)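 SYBR Green fluorescence of parasite DNA, read after lysis and overnight dark incubation, measured growth over 72 h in erythrocyte culture at 0.3% parasitemia and 2.5% hematocrit. Data normalised to DMSO and 0.29 uM artemisinin, with plate-drift correction.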
Potency is read from the fitted curve at half-maximal effect.

SMILES | Potency
C[C@](O)(CS(=O)(=O)c1ccc(F)cc1)C(=O)Nc1ccc(C#N)c(C(F)(F)F)c1 | inactive
COP(=S)(OC)SCN1C(=O)c2ccccc2C1=O | inactive
C[C@]12CC[C@@H]3c4ccc(OC(=O)N(CCCl)CCCl)cc4CC[C@H]3[C@@H]1CC[C@@H]2O | inactive
O=P1(N(CCCl)CCCl)NCCCO1 (centres undefined) | inactive
Cc1nnc2n1-c1ccc(Cl)cc1C(c1ccccc1)=NC2 | inactive
CCOC(=O)CC(SP(=S)(OC)OC)C(=O)OCC (centres undefined) | inactive
CCCCCCCCCC(=O)O[C@H]1CC[C@H]2[C@@H]3CCC4=CC(=O)CC[C@@H]4[C@H]3CC[C@]12C | inactive
Nc1ccccc1C(=O)O | inactive
Oc1ccc(Cl)cc1 | inactive
Cc1ncsc1CCCl | inactive
CN1C(=O)CCS(=O)(=O)C1c1ccc(Cl)cc1 (centres undefined) | inactive
NCCc1ccc(O)cc1 | inactive
C[C@]12CCC(=O)C=C1CC[C@@H]1[C@@H]2CC[C@]2(C)C(=O)CC[C@@H]12 | inactive
Clc1ccc2c(c1)C(c1ccccc1)=NCc1nncn1-2 | inactive
O=C1CN=C(c2ccccc2)c2cc([N+](=O)[O-])ccc2N1 | inactive
NC(=O)CS(=O)C(c1ccccc1)c1ccccc1 (centres undefined) | inactive
CCC1(c2ccccc2)C(=O)N(COC)C(=O)N(COC)C1=O | inactive
Nc1ccc([As](=O)(O)O)cc1 | inactive
O=c1oc2ccccc2c(O)c1Cc1c(O)c2ccccc2oc1=O | inactive
O=C(O)CCCc1ccc(N(CCCl)CCCl)cc1 | inactive
COc1c2c(cc3c1OCO3)CCN(C)C2 | inactive
CN1C(=O)NC(=O)C(C)(C2=CCCCC2)C1=O (centres undefined) | inactive
CN1C[C@H](C(=O)N[C@]2(C)O[C@@]3(O)[C@@H]4CCCN4C(=O)[C@H](Cc4ccccc4)N3C2=O)C=C2c3cccc4[nH]cc(c34)C[C@H]21 | 5360 nM (active)
CCCCCCC(=O)CCCCCC/C=C/C[C@@H](O)[C@H](O)[C@@](N)(CO)C(=O)O | inactive
CC(C)=CC1C(C(=O)OCN2C(=O)C3=C(CCCC3)C2=O)C1(C)C (centres undefined) | inactive
CN1C(=O)COc2c(C(=O)NC3CN4CCC3CC4)cc(Cl)cc21 (centres undefined) | inactive
COP(=S)(OC)Oc1ccc(SC)c(C)c1 | inactive
Nc1nc(N)nc(NC2CC2)n1 | inactive
O=C(Nc1ccc(Br)cc1)c1cc(Br)cc(Br)c1O | inactive

test system: CP217; assay: as above; details: P. falciparum in erythrocytes, SYBR Green DNA, 72 h; series mostly up to 28.7 µM
Method in brief: as §1

SMILES | Potency
C[C@](O)(CS(=O)(=O)c1ccc(F)cc1)C(=O)Nc1ccc(C#N)c(C(F)(F)F)c1 | inactive
COP(=S)(OC)SCN1C(=O)c2ccccc2C1=O | inactive
C[C@]12CC[C@@H]3c4ccc(OC(=O)N(CCCl)CCCl)cc4CC[C@H]3[C@@H]1CC[C@@H]2O | inactive
O=P1(N(CCCl)CCCl)NCCCO1 (centres undefined) | inactive
Cc1nnc2n1-c1ccc(Cl)cc1C(c1ccccc1)=NC2 | inactive
O=C1Nc2ccc(Cl)cc2C(c2ccccc2)=NC1O (centres undefined) | inactive
CCOC(=O)CC(SP(=S)(OC)OC)C(=O)OCC (centres undefined) | inactive
CCCCCCCCCC(=O)O[C@H]1CC[C@H]2[C@@H]3CCC4=CC(=O)CC[C@@H]4[C@H]3CC[C@]12C | inactive
Nc1ccccc1C(=O)O | inactive
Oc1ccc(Cl)cc1 | inactive
Cc1ncsc1CCCl | inactive
CN1C(=O)CCS(=O)(=O)C1c1ccc(Cl)cc1 (centres undefined) | inactive
NCCc1ccc(O)cc1 | inactive
C[C@]12CCC(=O)C=C1CC[C@@H]1[C@@H]2CC[C@]2(C)C(=O)CC[C@@H]12 | inactive
Clc1ccc2c(c1)C(c1ccccc1)=NCc1nncn1-2 | inactive
O=C1CN=C(c2ccccc2)c2cc([N+](=O)[O-])ccc2N1 | inactive
NC(=O)CS(=O)C(c1ccccc1)c1ccccc1 (centres undefined) | inactive
CCC1(c2ccccc2)C(=O)N(COC)C(=O)N(COC)C1=O | inactive
Nc1ccc([As](=O)(O)O)cc1 | inactive
O=c1oc2ccccc2c(O)c1Cc1c(O)c2ccccc2oc1=O | inactive
O=C(O)CCCc1ccc(N(CCCl)CCCl)cc1 | inactive
COc1c2c(cc3c1OCO3)CCN(C)C2 | inactive
CN1C(=O)NC(=O)C(C)(C2=CCCCC2)C1=O (centres undefined) | inactive
CN1C[C@H](C(=O)N[C@]2(C)O[C@@]3(O)[C@@H]4CCCN4C(=O)[C@H](Cc4ccccc4)N3C2=O)C=C2c3cccc4[nH]cc(c34)C[C@H]21 | 1410 nM (active)
CCCCCCC(=O)CCCCCC/C=C/C[C@@H](O)[C@H](O)[C@@](N)(CO)C(=O)O | inactive
CC(C)=CC1C(C(=O)OCN2C(=O)C3=C(CCCC3)C2=O)C1(C)C (centres undefined) | inactive
CN1C(=O)COc2c(C(=O)NC3CN4CCC3CC4)cc(Cl)cc21 (centres undefined) | inactive
COP(=S)(OC)Oc1ccc(SC)c(C)c1 | inactive
Nc1nc(N)nc(NC2CC2)n1 | inactive
O=C(Nc1ccc(Br)cc1)c1cc(Br)cc(Br)c1O | inactive

test system: CP237; assay: as above; details: P. falciparum in erythrocytes, SYBR Green DNA, 72 h; series mostly up to 28.7 µM
Method in brief: as §1

SMILES | Potency
C[C@](O)(CS(=O)(=O)c1ccc(F)cc1)C(=O)Nc1ccc(C#N)c(C(F)(F)F)c1 | inactive
COP(=S)(OC)SCN1C(=O)c2ccccc2C1=O | inactive
C[C@]12CC[C@@H]3c4ccc(OC(=O)N(CCCl)CCCl)cc4CC[C@H]3[C@@H]1CC[C@@H]2O | inactive
O=P1(N(CCCl)CCCl)NCCCO1 (centres undefined) | inactive
Cc1nnc2n1-c1ccc(Cl)cc1C(c1ccccc1)=NC2 | inactive
O=C1Nc2ccc(Cl)cc2C(c2ccccc2)=NC1O (centres undefined) | inactive
CCOC(=O)CC(SP(=S)(OC)OC)C(=O)OCC (centres undefined) | inactive
CCCCCCCCCC(=O)O[C@H]1CC[C@H]2[C@@H]3CCC4=CC(=O)CC[C@@H]4[C@H]3CC[C@]12C | inactive
Nc1ccccc1C(=O)O | inactive
Oc1ccc(Cl)cc1 | inactive
Cc1ncsc1CCCl | inactive
CN1C(=O)CCS(=O)(=O)C1c1ccc(Cl)cc1 (centres undefined) | inactive
NCCc1ccc(O)cc1 | inactive
C[C@]12CCC(=O)C=C1CC[C@@H]1[C@@H]2CC[C@]2(C)C(=O)CC[C@@H]12 | inactive
Clc1ccc2c(c1)C(c1ccccc1)=NCc1nncn1-2 | inactive
O=C1CN=C(c2ccccc2)c2cc([N+](=O)[O-])ccc2N1 | inactive
NC(=O)CS(=O)C(c1ccccc1)c1ccccc1 (centres undefined) | inactive
CCC1(c2ccccc2)C(=O)N(COC)C(=O)N(COC)C1=O | inactive
Nc1ccc([As](=O)(O)O)cc1 | inactive
O=c1oc2ccccc2c(O)c1Cc1c(O)c2ccccc2oc1=O | inactive
O=C(O)CCCc1ccc(N(CCCl)CCCl)cc1 | inactive
COc1c2c(cc3c1OCO3)CCN(C)C2 | inactive
CN1C(=O)NC(=O)C(C)(C2=CCCCC2)C1=O (centres undefined) | inactive
CN1C[C@H](C(=O)N[C@]2(C)O[C@@]3(O)[C@@H]4CCCN4C(=O)[C@H](Cc4ccccc4)N3C2=O)C=C2c3cccc4[nH]cc(c34)C[C@H]21 | 224 nM (active)
CCCCCCC(=O)CCCCCC/C=C/C[C@@H](O)[C@H](O)[C@@](N)(CO)C(=O)O | inactive
CC(C)=CC1C(C(=O)OCN2C(=O)C3=C(CCCC3)C2=O)C1(C)C (centres undefined) | inactive
CN1C(=O)COc2c(C(=O)NC3CN4CCC3CC4)cc(Cl)cc21 (centres undefined) | inactive
COP(=S)(OC)Oc1ccc(SC)c(C)c1 | inactive
Nc1nc(N)nc(NC2CC2)n1 | inactive
O=C(Nc1ccc(Br)cc1)c1cc(Br)cc(Br)c1O | inactive
